This is an account of results in PubChem BioAssay (NCI).

The panel holds about 83,000 compounds, 20% with a hit somewhere; the sample as a whole holds those more often.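 Compound tested at a single concentration for 48 hours in 96-well plates; a percent growth value below 10 was scored as active.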 The source made the active and inactive calls.

The test concerns HL-60(TB) leukemia. In words: NCI-60 one-dose screen, 48 h (100 = growth as untreated, 0 = no growth, -100 = all killed). The note with it: 10 µM unless noted.
As to `CCCN(CCC)CN(CCC)CCC`, the growth was 93.5% (inactive). In the case of `CCN(CC)c1ccc(/C=N/NC(=O)C[N+](C)(C)C)cc1`, the growth was 35.5% (inactive). Turning to `CN(C)CCN(C)CC(C)(C)C(=O)/C=C/c1ccc(Cl)cc1`, the growth is 0.343% (active).

On to `COc1cc(C(=O)/C=C/c2c(-c3cccs3)nc3ccccn23)cc(OC)c1OC`, for which the growth was -14.2% (active). For the compound `COc1cc2cc(Oc3ccc(NC(=O)Nc4ccc(F)c(C(F)(F)F)c4)cc3)c(C)nc2cc1OCCN1CCOCC1`, the growth was 19.3% (inactive). Consider `O=c1[nH][n+](-c2ccc(Cl)cc2)no1`, for which the growth is 24.9% (inactive).

Take `CC(C)C1CCC(C)C(O)C1` (stereo not given): the growth is 103% (inactive). As for `COc1cc(C(=O)c2c(-c3ccccc3)oc3c(OC)cccc23)cc(OC)c1OC`, the growth was -6.56% (active). For `CC(C)(CCN=C(N)Nc1ccccn1)c1ccc(C(F)(F)F)cc1` the value was -52.7% (active); for `N=C(N)c1ccc(-c2ccc(-c3ccc(Cl)cc3)o2)o1`, -53.5% (active); for `c1ccc(-c2nc3ccccc3s2)cc1`, 99.5% (inactive). Consider `COc1ccc2cc(C(C)C(=O)Nc3ccc(S(=O)(=O)Nc4cc(C)on4)cc3)ccc2c1` (stereo not given), for which the growth is 143% (inactive).

Take `Cc1cc(N2CCCCC2)nc(N2CCN(CC(=O)Nc3ccc4c(ccn4Cc4ccccc4)c3)CC2)n1`: the growth was 42.8% (inactive). The value for `C#Cc1cccc(NC(=O)c2ccccc2NC(=O)C=C)c1` was 97.7% [8.25 µM] (inactive). Consider `Oc1c(N=Nc2nn[nH]n2)ccc2ccccc12`, for which the growth is 98.2% (inactive). Take `COc1cc2cc(Oc3ccc(NC(=O)Nc4ccc(F)c(C(F)(F)F)c4)cc3)c(C)nc2cc1OCCN1CCCCC1`: the growth was -24.5% (active). As for `COc1ccc2[nH]cc(-c3nc(-c4c[nH]c5c(Cl)nccc45)cs3)c2c1`, the growth was 36% (inactive).

Regarding `CC1CCCCN1CCCNC(=O)c1ccc2c(c1)sc1nc(-c3ccc(F)cc3)cn12` (stereo not given), the growth was 74.1% (inactive). Take `CCOC(=O)C(CNc1ccccc1)C(=O)OCC`: the growth was 101% (inactive). `Cc1onc(-c2c(F)cccc2Cl)c1-c1ncc(-c2ccc(Cl)cc2)o1`: the growth was 36.4% (inactive). The value for `CCCCCCCCCCCCCCCCCCOc1ccccc1CC(=O)OCC[N+](CC)(CC)CC` was -20.7% (active); that for `CN(C)c1ccc(/C=C2\C=C(c3nc4ccccc4s3)OC2=O)cc1` was 94.8% (inactive); that for `CC(=O)O[C@H]1CC[C@]2(C)[C@H]3CC=C4[C@@H]5CC(C)(C)CC[C@]5(C(=O)NCCNCCNCCN)CC[C@@]4(C)[C@]3(C)CC[C@H]2C1(C)C` was -42.8% (active). With `CCN(CC)CC#CCOC(=O)[C@]1(C)CCC[C@@]2(C)[C@H]1CC(C=O)=C1C=C(C(C)C)CC[C@@H]12`, the growth was 51.6% (inactive).

As to `Nc1nccc(OCCO)n1`, the growth was 88.5% (inactive). Take `COc1ccc(Nc2nc(NCCNc3ccnc4cc(Cl)ccc34)nc(N3CCOCC3)n2)cc1`: the growth was 22.8% (inactive). Turning to `CCOc1ccccc1C(=O)/C=C/c1cc2ccccc2[nH]c1=O`, the growth was -7.94% (active). For `CNC(=O)c1cc(Oc2ccc3nc(NC(=O)Nc4ccc(Cl)c(C(F)(F)F)c4)sc3c2)ccn1` the value was 97.2% (inactive). In the case of `Cc1ccc2oc(=O)cc(-c3cc(-c4cc5ccccc5oc4=O)nc(N)c3C#N)c2c1`, the growth was 93.5% (inactive). For `COc1ccc(/C=C/C(=O)c2ccc(NC(=O)CSc3nc4c([nH]3)c(=O)n(C)c(=O)n4C)cc2)cc1OC` the value was 99.5% (inactive); for `COc1ccc(NC(=O)Nc2ccc(-c3ccc(OC)c(OC)c3)nc2C)cc1`, 85.7% (inactive); for `c1ccc2c(c1)Oc1ccccc1C2C1c2ccccc2Oc2ccccc21`, 99.4% (inactive). For the compound `Fc1ccc(Nc2nc(Nc3ccc(-c4nc5ccccc5[nH]4)cc3)c3cn[nH]c3n2)cc1`, the growth is 91.4% (inactive).

Regarding `CCOC(=O)CO`, the growth was 83.5% (inactive). Regarding `CC(=C(c1ccc(OCCN2CCCCC2)cc1)c1ccc(OCCN2CCCCC2)cc1)c1ccc(Cl)cc1`, the growth was -62% (active).

For the compound `CCN(CC)CCNC(=O)c1ccc(NC(C)=O)cc1`, the growth was 110% (inactive). Regarding `CC(=O)C1Cc2ccccc2C1=O` (stereo not given), the growth was 97.4% (inactive). Regarding `COc1ccccc1/C=N\N/C(N)=N\N=C\c1ccccc1OC`, the growth is -25.9% (active). For `COc1ccc(/C=C2\N=C(c3ccccc3)N(C(=O)c3ccccc3O)NC2=O)cc1` the value was -10.5% (active); for `C=C(C)[C@@H]1CC[C@]2(COCCCNCCCN)CC[C@]3(C)[C@H](CC[C@@H]4[C@@]5(C)CC[C@H](OCCCN)C(C)(C)[C@@H]5CC[C@]43C)[C@@H]12`, 48.2% (inactive).
